The record followed here is PubChem BioAssay (NCATS).

Values without a mark were called inactive. Inconclusive results are not listed. Activity calls are given as the source filed them. Unless noted, calls come from the whole dose curve; as a rule, active = well fitted curve in the direction sought with a large enough effect; inconclusive = small, poorly fitted or top-dose-only effect, or another doubt; inactive = no such curve, though single readings can be large; an effect the other way counts as inactive or inconclusive.

Assay [1] can be described thus: qHTS assay for measurement of the activity of small molecule inhibitors on Zika virus induced Caspase-3 activity in human iPSC derived neural progenitor cells (hNPCs) (AID 1224857). For activity change, negative = inhibition: % of control where 0% means no effect. Note: nearly all actives have a fitted effect of over 65% in size. Note: potency is the fitted concentration of half-maximal effect. An outline of the steps:
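Values are percent inhibition of virus-induced caspase-3/7 signal, scaled between uninfected cells and ZIKV-infected cells. Infection used 2 FFU/cell for 6 h after 1 h compound exposure.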
(In qHTS, concentration-response curves come from the screen itself.)

The nature of assay [2]: qHTS assay to identify small molecule inhibitors of chordoma cells - UCH-1 (AID 1259355). Note: % is set by controls: 0 for no effect and ±100 for the full control effect; nearly all actives have a fitted effect of over 55% in size. A digest of the protocol:
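Screening used approved and investigational drugs in 15-point titration against 800 seeded cells per well. A fixed combination of auranofin with camptothecin, doxorubicin, rubitecan and topotecan followed compound addition, and growth was scored by CellTiter-Glo after 48hr.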

The nature of assay [3]: qHTS assay to identify small molecule inhibitors of chordoma cells - UCH-2 (AID 1259356). Note: series mostly up to about 46 µM; % is set by controls: 0 for no effect and ±100 for the full control effect.
A short description of assay [4]: P-glycoprotein substrates identified in KB-8-5-11 adenocarcinoma cell line, qHTS therapeutic library screen (AID 1346987). Note: nearly all actives have a fitted effect of over 65% in size. Note: potency is the fitted concentration of half-maximal effect. A digest of the protocol:
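Luminescence from CellTiter-Glo, read 5 min after addition, quantified survival of KB-8-5-11 (P-gp-overexpressing) cells exposed to compounds for 72 h. AC50 was derived from concentration-response curves.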

Assay [5] in a line: NS1 protein of Zika virus - qHTS assay to identify small molecule inhibitors in human HEK 293 cells (AID 1347053).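 Note: series mostly up to about 46 µM; plate controls were infected untreated cells for no effect and uninfected cells for full effect; nearly all actives have a fitted effect of over 55% in size.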 A digest of the protocol: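 TR-FRET signal from two anti-ZIKV NS1 antibodies quantified NS1 in HEK 293 cells 24 h after MR766 infection at MOI = 0.5; compounds were added 1 h before virus. Uninfected cells and infected cells defined the NS1 normalization range.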

A short description of assay [6]: qHTS of pediatric cancer cell lines to identify multiple opportunities for drug repurposing: Primary screen for TC32 cells (AID 1347089). Note: % is set by controls: 0 for no effect and ±100 for the full control effect; nearly all actives have a fitted effect of over 60% in size. An outline of the steps: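 A viability screen of TC32 cells was run over 48 h, with primary MIPE doses spanning 0.78 nM–46 µM and NPC doses 0.59 nM–46 µM. ATP luminescence (CellTiter-Glo) served as the read-out.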
Assay [7] is described as follows: qHTS of pediatric cancer cell lines to identify multiple opportunities for drug repurposing: Primary screen for DAOY cells (AID 1347090).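 Note: series mostly up to about 46 µM; plate controls were DMSO for no effect and bortezomib for full effect; nearly all actives have a fitted effect of over 55% in size.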 A digest of the protocol:
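Viability measured as metabolically active cells via CellTiter-Glo luminescence following 48 hours of compound exposure, 11-point dilutions in confirmatory testing. 500-1,000 cells/well plated 5 hours before dosing; controls were DMSO and 2.3 µM bortezomib.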

Assay [8] is described as follows: qHTS assay for measurement of the activity of small molecule inhibitors on Zika virus induced Caspase-3 activity in human astrocytoma cells (AID 1224859).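 Note: plate controls were ZIKV-infected untreated cells for no effect and uninfected cells for full effect.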 An outline of the steps:
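Compound added 1 h pre-infection; ZIKV 2 FFU/cell on SNB-19 cells, 6 h, 37 C/5% CO2. Caspase-Glo 3/7 luminescence; values as % inhibition of ZIKV-induced caspase activity.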

In assay [9] the target is Atrial natriuretic peptide receptor 1 (Homo sapiens) (UniProt P16066). The experiment in a line: Natriuretic polypeptide receptor (hNpr1) antagonism - Pilot screen (AID 1347049; calls by dose curve;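 note: agonist-evoked cGMP luminescence read 20 min after hNppA addition; series mostly up to about 58 µM; % is set by controls: 0 for no effect and ±100 for the full control effect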). A digest of the protocol: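 cGMP-sensor HEK293/hNpr1 cells, 1500/well, plated overnight at 37C. 2% GloSensor reagent, 2 h RT. Compound (23 nL pin transfer) 30 min RT, baseline luminescence pre-read. 0.1 nM hNppA, 20 min RT, post-read.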

Assay [10] has as its target Atrial natriuretic peptide receptor 2 (Homo sapiens) (UniProt P20594). The experiment in a line: Natriuretic polypeptide receptor (hNpr2) antagonism - Pilot subtype selectivity assay (AID 1347050; calls by dose curve; note: % is set by controls: 0 for no effect and ±100 for the full control effect). A digest of the protocol:
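Luminescence from a genetically encoded cGMP luciferase biosensor in hNpr2-expressing HEK293 cells is read before and 20 min after adding 1 nM hNppC. Test compounds, in interplate 1:5 titrations, are added 30-50 min ahead of the agonist.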

Assay [11] deals with Parathyroid hormone/parathyroid hormone-related peptide receptor (Homo sapiens) (UniProt Q03431). The assay can be described thus: qHTS for PTHR1 Agonists: Optimization Screen against the NCGC LOPAC library (AID 1347079).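 Note: GloSensor cAMP luminescence in HEK-293 GP2 cells expressing human PTHR1 with IBMX; 0% is about no effect.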 A digest of the protocol: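 HEK-293 GP2 cells, PTHR1 + GloSensor cAMP; 3000 cells/well, o/n. Luciferin + IBMX 0.5mM each (stock), 1 hr 37C. Cpd titration, 1 hr 37C. Lum after 15 min RT. Ctrl M-PTH(1-15) top 10uM.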

In assay [12] the target is T1, Tyrosine-protein phosphatase non-receptor type substrate 1 (Homo sapiens) + Leukocyte surface antigen CD47 (Homo sapiens) (UniProt P78324+Q08722). The experiment in a line: CD47-SIRPalpha protein protein interaction - LANCE assay qHTS validation (AID 1347057; active = well fitted curve in the direction sought with a large enough effect in the signal ratio, with a control signal flat, not every such curve was filed as active; the % refers to the signal ratio; note: series mostly up to about 38 µM; 0% is about no effect). An outline of the steps:
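Inhibition of soluble CD47/SIRPalpha ectodomain association by titrated compounds, measured as 665/615 nm time-resolved FRET ratio after sequential 30 min room-temperature incubations.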

For assay [13], the target named is T1, Tyrosine-protein phosphatase non-receptor type substrate 1 (Homo sapiens) + Leukocyte surface antigen CD47 (Homo sapiens). The experiment in a line: CD47-SIRPalpha protein protein interaction - HTRF assay qHTS validation (AID 1347058; active = well fitted curve in the direction sought with a large enough effect in the signal ratio, not every such curve was filed as active; the % refers to the signal ratio; note: series mostly up to about 38 µM; 0% is about no effect). A digest of the protocol:
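Soluble extracellular domains (6His-CD47, Avi-tag-biotinylated SIRPalpha) in PBS pH 7.4 with 0.05% IGEPAL CA-630. Compounds were preincubated 30 min at RT with CD47 and anti-His-Eu, then SIRPalpha and SAV-XL665 were added. TR-FRET 665/615 ratio.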
(In general: Time-resolved FRET reads energy transfer from a long-lived donor to a nearby acceptor.)

For assay [14] the target is unchanged. The assay can be described thus: CD47-SIRPalpha protein protein interaction - Alpha assay qHTS validation (AID 1347059).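 Note: bead proximity luminescence from CD47 binding SIRPalpha after compound preincubation with SIRPalpha; % is set by controls: 0 for no effect and ±100 for the full control effect.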 An outline of the steps:
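SIRPalpha-biotin 25 nM + cpd, 30 min RT, dark; add CD47-His 12.5 nM, 30 min; add Ni-NTA/SAV beads 10 ug/mL, 30 min; AlphaScreen. Buffer PBS pH 7.4 + 0.05% IGEPAL CA-630. Non-biotinylated SIRPalpha as control inhibitor.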

Assay [15] can be described thus: Natriuretic polypeptide receptor (hNpr1) antagonism - Pilot counterscreen GloSensor control cell line (AID 1347045; calls by dose curve). A digest of the protocol: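 Cells were first seeded and incubated overnight at 37C, then loaded with 2% GloSensor substrate for 2 h. Compounds were added for 30 min at room temperature, followed by a baseline read, 50 uM SNP and a final read after 20 min.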
On the technique in general: The purpose of a counterscreen is to sort out artefacts and off-target activity.

Chain of Parathyroid hormone/parathyroid hormone-related peptide receptor (Homo sapiens) (Q03431 whole entry, looked up): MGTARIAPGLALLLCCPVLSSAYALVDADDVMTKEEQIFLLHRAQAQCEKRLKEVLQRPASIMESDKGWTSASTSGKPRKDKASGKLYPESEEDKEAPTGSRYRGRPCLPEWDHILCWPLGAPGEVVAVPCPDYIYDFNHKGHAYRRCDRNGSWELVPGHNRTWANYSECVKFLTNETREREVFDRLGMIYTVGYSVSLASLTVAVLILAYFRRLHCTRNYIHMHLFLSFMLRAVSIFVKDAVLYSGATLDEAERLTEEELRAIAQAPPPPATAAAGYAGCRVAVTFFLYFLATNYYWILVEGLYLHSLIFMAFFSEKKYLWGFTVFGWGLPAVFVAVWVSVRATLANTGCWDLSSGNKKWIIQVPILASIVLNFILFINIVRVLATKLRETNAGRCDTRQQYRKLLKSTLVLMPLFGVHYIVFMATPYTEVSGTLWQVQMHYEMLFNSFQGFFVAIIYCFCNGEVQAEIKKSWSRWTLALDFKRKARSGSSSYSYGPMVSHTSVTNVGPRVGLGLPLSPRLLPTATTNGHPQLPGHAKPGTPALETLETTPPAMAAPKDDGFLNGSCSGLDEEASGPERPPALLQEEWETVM
Chain of Atrial natriuretic peptide receptor 1 (Homo sapiens) (P16066 whole entry, looked up): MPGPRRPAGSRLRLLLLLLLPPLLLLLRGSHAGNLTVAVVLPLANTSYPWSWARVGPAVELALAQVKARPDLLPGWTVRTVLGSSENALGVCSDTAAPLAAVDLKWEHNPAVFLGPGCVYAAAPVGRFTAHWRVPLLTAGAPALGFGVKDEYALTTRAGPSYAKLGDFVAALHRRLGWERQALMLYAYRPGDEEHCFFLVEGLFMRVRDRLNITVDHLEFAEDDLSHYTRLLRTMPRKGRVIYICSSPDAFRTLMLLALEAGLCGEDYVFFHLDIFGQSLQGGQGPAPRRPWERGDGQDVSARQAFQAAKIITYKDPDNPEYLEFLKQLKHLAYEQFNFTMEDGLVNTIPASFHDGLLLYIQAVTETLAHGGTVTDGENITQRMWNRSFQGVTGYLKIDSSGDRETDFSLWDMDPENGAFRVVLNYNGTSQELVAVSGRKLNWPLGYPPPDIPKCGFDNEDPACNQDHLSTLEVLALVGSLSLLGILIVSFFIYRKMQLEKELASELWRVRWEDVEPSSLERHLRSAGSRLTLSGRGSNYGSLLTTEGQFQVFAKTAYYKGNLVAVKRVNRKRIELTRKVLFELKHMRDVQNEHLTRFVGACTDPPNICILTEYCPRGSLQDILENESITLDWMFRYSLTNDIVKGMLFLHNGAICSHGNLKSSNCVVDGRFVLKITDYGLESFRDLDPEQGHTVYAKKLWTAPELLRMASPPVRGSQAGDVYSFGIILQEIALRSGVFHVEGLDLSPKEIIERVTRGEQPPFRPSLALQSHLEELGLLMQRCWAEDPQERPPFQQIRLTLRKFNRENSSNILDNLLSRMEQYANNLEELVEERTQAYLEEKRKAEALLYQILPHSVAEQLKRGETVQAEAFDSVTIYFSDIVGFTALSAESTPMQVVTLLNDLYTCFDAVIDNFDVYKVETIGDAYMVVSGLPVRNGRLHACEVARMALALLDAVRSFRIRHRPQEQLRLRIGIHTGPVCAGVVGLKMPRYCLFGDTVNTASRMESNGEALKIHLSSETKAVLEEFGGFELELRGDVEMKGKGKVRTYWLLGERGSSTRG
Chain of Atrial natriuretic peptide receptor 2 (Homo sapiens) (P20594 whole entry, looked up): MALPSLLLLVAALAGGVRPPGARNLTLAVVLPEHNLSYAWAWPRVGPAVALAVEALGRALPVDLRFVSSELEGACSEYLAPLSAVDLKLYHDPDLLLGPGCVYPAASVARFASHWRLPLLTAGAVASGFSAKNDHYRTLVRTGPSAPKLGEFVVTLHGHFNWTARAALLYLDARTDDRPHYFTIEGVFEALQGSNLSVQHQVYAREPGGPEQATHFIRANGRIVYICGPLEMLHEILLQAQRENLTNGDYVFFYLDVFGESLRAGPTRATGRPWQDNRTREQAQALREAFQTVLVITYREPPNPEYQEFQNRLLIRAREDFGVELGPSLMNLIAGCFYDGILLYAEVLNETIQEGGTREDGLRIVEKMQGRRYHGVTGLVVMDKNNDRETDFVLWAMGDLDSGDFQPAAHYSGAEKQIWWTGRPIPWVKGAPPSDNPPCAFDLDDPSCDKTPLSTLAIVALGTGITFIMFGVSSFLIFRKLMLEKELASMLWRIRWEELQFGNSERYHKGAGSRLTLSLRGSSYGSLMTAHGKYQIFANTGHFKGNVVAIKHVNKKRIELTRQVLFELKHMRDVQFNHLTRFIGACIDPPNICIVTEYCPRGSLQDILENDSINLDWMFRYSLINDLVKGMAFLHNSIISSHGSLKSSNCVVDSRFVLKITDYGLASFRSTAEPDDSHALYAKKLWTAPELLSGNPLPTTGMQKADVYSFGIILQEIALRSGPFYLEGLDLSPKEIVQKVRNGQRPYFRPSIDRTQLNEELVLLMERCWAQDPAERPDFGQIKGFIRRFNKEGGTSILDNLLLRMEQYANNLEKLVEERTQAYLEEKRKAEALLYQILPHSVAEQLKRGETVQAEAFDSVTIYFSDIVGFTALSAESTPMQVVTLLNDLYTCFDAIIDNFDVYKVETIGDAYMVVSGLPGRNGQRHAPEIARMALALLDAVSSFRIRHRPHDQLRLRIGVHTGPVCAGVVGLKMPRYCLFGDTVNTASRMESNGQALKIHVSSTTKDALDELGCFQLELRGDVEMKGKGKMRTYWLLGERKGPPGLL
T1 sequence (P78324 whole entry, looked up, the tested form may be a part): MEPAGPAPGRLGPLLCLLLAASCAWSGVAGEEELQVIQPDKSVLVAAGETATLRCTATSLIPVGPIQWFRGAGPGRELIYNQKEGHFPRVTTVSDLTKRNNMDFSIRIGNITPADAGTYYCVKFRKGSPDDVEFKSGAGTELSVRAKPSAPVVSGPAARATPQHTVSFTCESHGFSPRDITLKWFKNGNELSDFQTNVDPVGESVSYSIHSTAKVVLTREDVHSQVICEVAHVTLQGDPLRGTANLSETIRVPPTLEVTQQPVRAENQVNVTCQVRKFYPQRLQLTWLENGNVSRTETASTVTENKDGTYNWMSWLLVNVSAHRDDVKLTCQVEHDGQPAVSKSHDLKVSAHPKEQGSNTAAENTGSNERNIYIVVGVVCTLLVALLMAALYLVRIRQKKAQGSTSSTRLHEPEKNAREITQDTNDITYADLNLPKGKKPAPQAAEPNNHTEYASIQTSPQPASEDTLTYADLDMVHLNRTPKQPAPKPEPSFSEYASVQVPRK
T1 sequence (Q08722 whole entry, looked up, the tested form may be a part): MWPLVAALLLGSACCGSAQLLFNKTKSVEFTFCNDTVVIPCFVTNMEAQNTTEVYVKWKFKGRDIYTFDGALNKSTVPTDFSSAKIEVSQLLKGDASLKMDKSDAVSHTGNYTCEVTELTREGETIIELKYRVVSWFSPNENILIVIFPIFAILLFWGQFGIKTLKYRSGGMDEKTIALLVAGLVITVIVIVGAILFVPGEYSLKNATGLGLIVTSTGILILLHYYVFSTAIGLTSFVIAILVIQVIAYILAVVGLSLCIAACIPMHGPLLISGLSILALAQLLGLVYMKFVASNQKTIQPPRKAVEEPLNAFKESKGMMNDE

For `C#CC1(O)CC[C@H]2[C@@H]3CCC4=CCCC[C@@H]4[C@H]3CC[C@@]21C` (some centres not stated), the Potency entry in [1], in assay [2], in assay [3], in assay [4], in assay [5] and in assay [6] was “inactive” in each case.

Regarding `O=c1[nH]c2ccccc2n1CCCN1CCN(C(c2ccccc2)c2ccccc2)CC1`, the Potency result in assay [1], in assay [2], in assay [3], in assay [5], in [6] and in assay [7] was “inactive” in each case.

For `Cn1c(=O)c2[nH]c(-c3ccccc3)nc2n(C)c1=O`, the Potency entry in [1], in [8], in assay [9], in assay [10] and in assay [11] was “inactive” in each case.

`O=c1[nH]c2cc(C(F)(F)F)ccc2n1-c1cc(C(F)(F)F)ccc1O`: the Potency entry in [1], in assay [8], in [10], in [5], in assay [12] and in assay [14] was “inactive” in each case. In addition, the Potency entry in [11] is “inactive”. Further, the outcome in [13] was inactive.

As for `O=C(Nc1ccccc1)c1cc([N+](=O)[O-])ccc1Cl`, the Potency entry in assay [1], in assay [8], in [9], in assay [10], in [12] and in assay [14] was “inactive” in each case. In addition, in assay [11], the Potency result is “inactive”.

Take `S=C(S)OC1CC2CC1C1CCCC21` (configuration not stated): the Potency result in assay [1], in assay [8], in assay [5], in assay [12], in [14] and in assay [11] was “inactive” throughout. For the same compound, the result in [13] was inactive.

As to `CC(C(=O)O)c1ccc(C(=O)c2cccs2)cc1` (configuration not stated), the Potency in assay [1] is 22.4 µM (active). The Potency result in assay [2], in assay [3], in assay [4], in assay [5], in assay [6] and in [7] was “inactive” in each case.

Consider `COCCOc1cc2ncnc(Cl)c2cc1OCCOC`, for which the Potency result in assay [1], in assay [5], in [12] and in [14] was “inactive” each time. Further, the outcome in [13] was inactive.

For the compound `O=C(Nc1ccc2[nH]ncc2c1)C1CCC1`, the Potency entry in assay [1], in [4], in assay [5], in [12] and in assay [14] was “inactive” throughout. Also, the result in assay [13] was inactive.

In the case of `O=C(O)Cc1cccc(-c2cc(CCCCCCc3ccc(O[C@H]4O[C@H](CO)[C@@H](O)[C@H](O)[C@@H]4O)c(-c4cccc(CC(=O)O)c4)c3)ccc2O[C@H]2O[C@H](CO)[C@@H](O)[C@H](O)[C@@H]2O)c1`, the activity change, negative = inhibition in assay [1] was 14.4% [at 0.568 µM]; in [5], -8.2% [at 0.593 µM]. Besides, the activity change, negative = cytotoxicity in assay [4] was 3.65% [at 0.354 µM]. Besides, the activity change, negative = cytotoxic was 14.4% [at 0.594 µM] in assay [6] and 1% [at 0.597 µM] in [7].

`CC(C)(NS(=O)(=O)c1ccc(Oc2ccc(F)cc2)cc1)C(=O)NO`: the Potency entry in assay [1], in assay [5], in [12] and in assay [14] was “inactive” in each case. Further, in assay [13], the result was inactive.

For `O=C(CCc1ccncc1)NNC(=O)N1Cc2ccccc2Oc2ccc(Cl)cc21`, the Potency result in assay [1], in [5], in assay [12] and in assay [14] was “inactive” each time. Also, in assay [13], the outcome was inactive.

With `CCCCN(CC)c1nc(C)nc2c1c(C)cn2-c1c(C)cc(C)cc1C`, the Potency entry in assay [1], in [4], in assay [5], in assay [12] and in [14] was “inactive” throughout.

In the case of `COC(=O)C1=C(C)NC(C)=C(C(=O)OC)C1c1cccc(NC(=O)NCCCN2CCC(c3cccc(OC)c3)CC2)c1`, the Potency result in assay [1], in assay [4], in assay [12] and in [14] was “inactive” in each case. Besides, in assay [13], the result was inactive.

With `Cc1c(N)c(=O)n(-c2ccccc2)n1C`, the Potency entry in assay [1], in assay [4], in assay [6] and in assay [7] was “inactive” in each case.

Regarding `CCN(CC)CCCCNc1ncc2cc(-c3c(Cl)cccc3Cl)c(NC(=O)NC(C)(C)C)nc2n1`, the Potency result in [1], in assay [12] and in assay [14] was “inactive” each time. Moreover, the Potency in assay [4] was 16.4 µM (active).

Turning to `O=C(O)c1cc([N+](=O)[O-])ccc1NCCCc1ccccc1`, the Potency in [1] was 10 µM (active). The Potency result in assay [15], in assay [9], in assay [10], in assay [5], in [12] and in [14] was “inactive” throughout.
